Where a name gives a salt, the structure may show the parent alone.

This is an account of results in the supplement of paper PMC9694430.

One experiment has as its system LOC_OS01G51400-cb002. Nature of the experiment: thermal shift delta Tm vs DMSO control; higher = stronger stabilization (binding). The settings on record: 12.5 µM; protein concentration 2 µM. In short, it runs like this:
(§1)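 The melting temperature shift given here is a triplicate mean, measured against protein that received only DMSO. Melting temperatures came from Boltzmann fits of differential scanning fluorimetry data on E. coli-expressed, purified rice kinase domain constructs. Each 19.5 μl well contained 2 μM kinase, 100 mM potassium phosphate pH 7.5, 150 mM NaCl, 10% glycerol, 5 × SYPRO Orange and compound in DMSO. Plates were scanned from 25°C to 95°C at 0.05°C/s.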
With `COc1ncc(-c2ccc3nccc(-c4ccnnc4)c3c2)cc1NS(=O)(=O)c1ccc(F)cc1F`, the “thermal shift delta Tm” value is 0.55 °C. On to `CNC(=O)c1cc(COc2nnc(Nc3ccc(Cl)cc3)c3ccoc23)ccn1` [Telatinib], for which the “thermal shift delta Tm” value came out at 0.08 °C. Take `COc1cc2nccc(Oc3ccc(NC(=O)C4(C(=O)Nc5ccc(F)cc5)CC4)cc3)c2cc1OC` [Cabozantinib malate (XL184)]: the “thermal shift delta Tm” value is 0.63 °C. `C1=N/C2=N/c3ccc(OCCN4CCCC4)c(c3)COC/C=C/COCc3cccc(c3)C(=C1)N2` [Pacritinib (SB1518)]: the “thermal shift delta Tm” value stood at 0.34 °C. With `N#Cc1cnc(Nc2cc(NC[C@H]3CNCCO3)c(C(F)(F)F)cn2)cn1`, the “thermal shift delta Tm” value was 0.75 °C. As for `COc1cc(N2CCN(C)CC2)ccc1Nc1nccc(-c2cn(C)c3cnccc23)n1`, the “thermal shift delta Tm” value is 0.19 °C. With `CC(C)(C)NS(=O)(=O)c1cncc(-c2cc(F)c3nc(N)nn3c2)c1`, the “thermal shift delta Tm” value is 0.36 °C.

As for `CCNC(=O)C#Cc1ccc2c(C(=Nc3ccc(CN(C)C)cc3)c3ccccc3)c(O)[nH]c2c1`, the “thermal shift delta Tm” value is -0.33 °C. For the compound `O=C1NC(=O)[C@@H](c2cn3c4c(cccc24)CCC3)[C@@H]1c1c[nH]c2ccccc12` [Tivantinib (ARQ 197)], the “thermal shift delta Tm” value came to 0.27 °C. In the case of `O=S(=O)(c1cccc2c(I)cccc12)N1CCCNCC1`, the “thermal shift delta Tm” value worked out at 0.24 °C. `CCN1CCN(Cc2ccc(C(=O)Nc3ccc(C)c(Oc4ccc5c(c4)CC(=O)N5)c3)cc2C(F)(F)F)CC1`: the “thermal shift delta Tm” value came to 0.25 °C. Consider `C[C@@H](Nc1cc(F)cc(F)c1)c1cc(C(=O)N(C)C)cc2c(=O)cc(N3CCOCC3)oc12`, for which the “thermal shift delta Tm” value was 0.01 °C. Take `C[C@H](CN(C)C)Oc1nc(Nc2cc3cccc(Cl)c3cn2)cnc1C#N`: the “thermal shift delta Tm” value stood at 0.08 °C. `CNC(=O)c1cc(Oc2ccc(NC(=O)Nc3ccc(Cl)c(C(F)(F)F)c3)cc2)ccn1` [Sorafenib]: the “thermal shift delta Tm” value is 0.71 °C. With `COc1ccc(Cl)cc1NC(=O)Nc1cc(C)nc2ccccc12`, the “thermal shift delta Tm” value is 1.15 °C. For `O=C(c1cccc(Cl)c1F)N1CCN(Cc2cccc(Nc3nccs3)n2)CC1`, the “thermal shift delta Tm” value amounted to 0.25 °C. `CNC(=O)c1ccc(C)c(-n2c(C)cc(OCc3ccc(F)cc3F)c(Br)c2=O)c1`: the “thermal shift delta Tm” value was 0.44 °C. With `CCn1c(-c2nonc2N)nc2c(C#CC(C)(C)O)ncc(OC[C@H]3CCCNC3)c21`, the “thermal shift delta Tm” value worked out at 0.09 °C. Take `CCC[C@H](NC(=O)/C(C#N)=C/c1cccc(Br)n1)c1ccccc1` [Degrasyn (WP1130)]: the “thermal shift delta Tm” value was -1.59 °C. For the compound `OC1CCC(Nc2ncc3nc(Nc4c(F)cc(F)cc4F)n([C@H]4CCOC4)c3n2)CC1` (stereo partly specified) [Tanzisertib(CC-930)], the “thermal shift delta Tm” value stood at 0.08 °C. Turning to `CN(C)C/C=C/C(=O)Nc1cc2c(Nc3ccc(F)c(Cl)c3)ncnc2cc1O[C@H]1CCOC1` [Afatinib (BIBW2992) Dimaleate], the “thermal shift delta Tm” value was 0.14 °C.

Take `Cc1cc(O)c(-c2ccc([C@@H](C)CN)cc2)c2c1[nH]c(=O)c1sccc12` [OTS514 hydrochloride]: the “thermal shift delta Tm” value is -0.1 °C.

Regarding `Cc1ccc(F)c(NC(=O)Nc2ccc(-c3cccc4[nH]nc(N)c34)cc2)c1` [Linifanib (ABT-869)], the “thermal shift delta Tm” value came out at 0.54 °C. The same measure, in the same setting: the value for `COc1cc(N2CCC(N(C)C)CC2)ccc1Nc1ncc(Cl)c(Nc2ccccc2P(C)(C)=O)n1` was 0.25 °C.

A further experiment deals with T1, LOC_OS01G52050-cb004.
T1 sequence (whole entry): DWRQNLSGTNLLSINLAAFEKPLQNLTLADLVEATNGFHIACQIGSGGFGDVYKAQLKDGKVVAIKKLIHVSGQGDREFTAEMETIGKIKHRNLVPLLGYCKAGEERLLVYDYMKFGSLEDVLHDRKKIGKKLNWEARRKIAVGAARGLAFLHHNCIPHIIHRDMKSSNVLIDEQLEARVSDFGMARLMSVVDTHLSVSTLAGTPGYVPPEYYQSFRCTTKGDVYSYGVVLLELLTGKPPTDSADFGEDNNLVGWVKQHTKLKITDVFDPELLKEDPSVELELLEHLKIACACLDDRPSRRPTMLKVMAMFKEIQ
The experiment is described as above. To be noted: 12.5 µM; protein concentration 2 µM. In short, it runs like this: as §1
In the case of `CCNC(=O)Nc1ccc(-c2nc(N3CCOC[C@@H]3C)c3c(n2)C(C)(C)S(=O)(=O)C3)cc1`, the “thermal shift delta Tm” value was 3.06 °C. On to `CN1CCN(c2ccc(OC(F)(F)F)c(Nc3ncc4c(n3)-c3c(c(C(N)=O)nn3CCO)CC4)c2)CC1`, for which the “thermal shift delta Tm” value stood at 1.03 °C. Same read-out and setting: the value for `C[C@@H](Oc1cc(-n2cnc3ccc(CN4CCN(C)CC4)cc32)sc1C(N)=O)c1ccccc1C(F)(F)F` was 0.53 °C; that for `COc1cc(OC)cc(-c2cc3cnc(N)nc3nc2NC(=O)NC(C)(C)C)c1` was 1.75 °C; that for `COC(=O)c1ccc2c(c1)NC(=O)/C2=C(\Nc1ccc(N(C)C(=O)CN2CCN(C)CC2)cc1)c1ccccc1` [Nintedanib (BIBF 1120)] was 1.07 °C. In the case of `Cc1[nH]c(/C=C2\C(=O)Nc3ccccc32)c(C)c1CCC(=O)O` [Orantinib (TSU-68, SU6668)], the “thermal shift delta Tm” value came to 3.61 °C.

In the case of `NC1(c2ccc(-c3nc4ccn5c(=O)[nH]nc5c4cc3-c3ccccc3)cc2)CCC1`, the “thermal shift delta Tm” value was found to be 0.16 °C.

Take `N#Cc1ccc2[nH]c(O)c(-c3ccc(CN4CCOCC4)cn3)c2c1`: the “thermal shift delta Tm” value was 0.44 °C.

Turning to `C=C[C@@](C)(/C=C/c1ccc(O)cc1)CCC=C(C)C` [Bakuchiol], the “thermal shift delta Tm” value came to 3.47 °C. `Cn1cnc2c(F)c(Nc3ccc(Br)cc3F)c(C(=O)NOCCO)cc21`: the “thermal shift delta Tm” value was 0.01 °C. As for `CC(C)(C)c1nc(-c2ccc(NC(=O)Nc3cccc(C(F)(F)F)c3)c3ccccc23)c2c(N)nccn12` [kira6], the “thermal shift delta Tm” value came to 5.68 °C. For the compound `CC1=C(C(=O)Nc2cc3cn[nH]c3cc2F)C(c2ccc(C(F)(F)F)cc2)CC(=O)N1` (stereo unspecified), the “thermal shift delta Tm” value is 0 °C.

Regarding `Cc1cn(-c2cc(NC(=O)c3ccc(C)c(Nc4nccc(-c5cnccn5)n4)c3)cc(C(F)(F)F)c2)cn1` [Radotinib], the “thermal shift delta Tm” value was found to be 0.51 °C. Consider `COc1ncc(-c2ccc3nccc(-c4ccnnc4)c3c2)cc1NS(=O)(=O)c1ccc(F)cc1F`, for which the “thermal shift delta Tm” value was 1.09 °C. `CNC(=O)c1cc(COc2nnc(Nc3ccc(Cl)cc3)c3ccoc23)ccn1` [Telatinib]: the “thermal shift delta Tm” value turned out to be 0.21 °C. For `COc1cc2nccc(Oc3ccc(NC(=O)C4(C(=O)Nc5ccc(F)cc5)CC4)cc3)c2cc1OC` [Cabozantinib malate (XL184)], the “thermal shift delta Tm” value worked out at 0.38 °C. Same read-out and setting: the value for `C1=N/C2=N/c3ccc(OCCN4CCCC4)c(c3)COC/C=C/COCc3cccc(c3)C(=C1)N2` [Pacritinib (SB1518)] was 8.62 °C. On the same count and under the same terms, then `N#Cc1cnc(Nc2cc(NC[C@H]3CNCCO3)c(C(F)(F)F)cn2)cn1`, with 5.23 °C. Turning to `COc1cc(N2CCN(C)CC2)ccc1Nc1nccc(-c2cn(C)c3cnccc23)n1`, the “thermal shift delta Tm” value was 1.15 °C.

As to `CC(C)(C)NS(=O)(=O)c1cncc(-c2cc(F)c3nc(N)nn3c2)c1`, the “thermal shift delta Tm” value amounted to 0.57 °C. For `CCNC(=O)C#Cc1ccc2c(C(=Nc3ccc(CN(C)C)cc3)c3ccccc3)c(O)[nH]c2c1`, the “thermal shift delta Tm” value turned out to be 2.8 °C. As for `O=C1NC(=O)[C@@H](c2cn3c4c(cccc24)CCC3)[C@@H]1c1c[nH]c2ccccc12` [Tivantinib (ARQ 197)], the “thermal shift delta Tm” value was 0.75 °C.

As for `O=S(=O)(c1cccc2c(I)cccc12)N1CCCNCC1`, the “thermal shift delta Tm” value is 2.58 °C. Take `CCN1CCN(Cc2ccc(C(=O)Nc3ccc(C)c(Oc4ccc5c(c4)CC(=O)N5)c3)cc2C(F)(F)F)CC1`: the “thermal shift delta Tm” value amounted to 1.08 °C. Take `C[C@@H](Nc1cc(F)cc(F)c1)c1cc(C(=O)N(C)C)cc2c(=O)cc(N3CCOCC3)oc12`: the “thermal shift delta Tm” value was -0.12 °C. `C[C@H](CN(C)C)Oc1nc(Nc2cc3cccc(Cl)c3cn2)cnc1C#N`: the “thermal shift delta Tm” value came out at 1.79 °C. With `CNC(=O)c1cc(Oc2ccc(NC(=O)Nc3ccc(Cl)c(C(F)(F)F)c3)cc2)ccn1` [Sorafenib], the “thermal shift delta Tm” value came out at 5.22 °C.

For the compound `COc1ccc(Cl)cc1NC(=O)Nc1cc(C)nc2ccccc12`, the “thermal shift delta Tm” value came to 1.3 °C. On to `O=C(c1cccc(Cl)c1F)N1CCN(Cc2cccc(Nc3nccs3)n2)CC1`, for which the “thermal shift delta Tm” value is 4.36 °C.

`CNC(=O)c1ccc(C)c(-n2c(C)cc(OCc3ccc(F)cc3F)c(Br)c2=O)c1`: the “thermal shift delta Tm” value worked out at 0.41 °C. For the compound `CCn1c(-c2nonc2N)nc2c(C#CC(C)(C)O)ncc(OC[C@H]3CCCNC3)c21`, the “thermal shift delta Tm” value was determined as 0.04 °C.

On to `CCC[C@H](NC(=O)/C(C#N)=C/c1cccc(Br)n1)c1ccccc1` [Degrasyn (WP1130)], for which the “thermal shift delta Tm” value is -3.54 °C. On to `OC1CCC(Nc2ncc3nc(Nc4c(F)cc(F)cc4F)n([C@H]4CCOC4)c3n2)CC1` (stereo partly specified) [Tanzisertib(CC-930)], for which the “thermal shift delta Tm” value was 2.88 °C. On to `CN(C)C/C=C/C(=O)Nc1cc2c(Nc3ccc(F)c(Cl)c3)ncnc2cc1O[C@H]1CCOC1` [Afatinib (BIBW2992) Dimaleate], for which the “thermal shift delta Tm” value was 1.67 °C.

Take `Cc1cc(O)c(-c2ccc([C@@H](C)CN)cc2)c2c1[nH]c(=O)c1sccc12` [OTS514 hydrochloride]: the “thermal shift delta Tm” value was 1.82 °C. With `Cc1ccc(F)c(NC(=O)Nc2ccc(-c3cccc4[nH]nc(N)c34)cc2)c1` [Linifanib (ABT-869)], the “thermal shift delta Tm” value worked out at 6.66 °C. As for `COc1cc(N2CCC(N(C)C)CC2)ccc1Nc1ncc(Cl)c(Nc2ccccc2P(C)(C)=O)n1`, the “thermal shift delta Tm” value came to 3.85 °C.
